Data on five molecules can be found in PubChem BioAssay.

The test system of assay [1] is PRMT1 (protein arginine N-methyltransferase 1). In words: PRMT1 binders on small-molecule microarrays, primary screen, biochemical, small-molecule microarray, 635 nm fluorescence (AID 1088).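 Note: binding of Prmt1 protein to compounds spotted on small-molecule microarray slides.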 The following applies: small-molecule microarray binding, higher = more signal.
A short description of assay [2]: yeast growth modulation, basal conditions, primary screen, YJM789 clinical isolate, OD600, 24 h (AID 1089).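 Note: growth of clinical yeast isolate S. cerevisiae YJM 789 seeded 1000 cells per well; test concentration not given here.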 The conditions noted are these: S. cerevisiae YJM789 growth, higher = more signal, called active from +8 up or from −8 down.
Assay [3] in a line: fission yeast growth modulation, primary screen, strain 972, OD600, 24 h, no modulator (AID 1090).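 Note: basal condition with compound alone and no growth modifier present; test concentration not given here.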 The following applies: S. pombe 972 growth, higher = more signal, called active from +8 up or from −8 down.
A short description of assay [4]: S. cerevisiae growth modulation with rapamycin, primary screen, strain BY4716, OD600, 96 h (AID 1091). Note: test concentration not given here. The conditions noted are these: higher = more signal, called active from +8 up or from −8 down.
The target in assay [5] is Torsin-1A-interacting protein 2 (Homo sapiens) (UniProt Q8NFQ8). In words: LULL1 binders on small-molecule microarray, primary screen, cell lysate, human LULL1 lysate, 635/667 nm fluorescence (AID 1092).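 Note: probe is lysate of COS7 cells overexpressing human LULL1; score merges per-feature 667 nm fluorescence with signal-to-noise.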 The following applies: hLULL1 lysate binding, 635 nm fluorescence, higher = more signal.
Sequence of Torsin-1A-interacting protein 2 (Homo sapiens) (Q8NFQ8 whole entry, looked up): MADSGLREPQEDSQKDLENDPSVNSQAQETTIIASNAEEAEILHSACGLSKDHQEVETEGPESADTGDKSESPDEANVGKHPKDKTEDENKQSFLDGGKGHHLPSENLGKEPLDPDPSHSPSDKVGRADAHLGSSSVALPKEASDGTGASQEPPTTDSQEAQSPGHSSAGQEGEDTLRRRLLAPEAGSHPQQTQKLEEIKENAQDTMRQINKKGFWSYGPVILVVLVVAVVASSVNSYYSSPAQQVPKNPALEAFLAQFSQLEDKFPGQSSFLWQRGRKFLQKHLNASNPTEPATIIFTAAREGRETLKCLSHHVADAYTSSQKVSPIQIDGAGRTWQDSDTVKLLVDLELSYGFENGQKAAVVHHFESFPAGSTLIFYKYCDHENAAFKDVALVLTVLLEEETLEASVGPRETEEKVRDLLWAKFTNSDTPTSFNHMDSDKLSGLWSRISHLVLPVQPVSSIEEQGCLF
A short description of assay [6]: E. coli growth modulation, two-sided OD650, primary screen, E. coli filamentation project, strain DRC41, 24 h (AID 1093).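 Note: MC1000 strain lacking acrAB efflux and sulA so SOS filamentation is blocked; test concentration not given here.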 The conditions noted are these: OD650, 24 h, higher = more signal, called active from +8 up or from −8 down.
Assay [7] is described as follows: small-molecule microarray binders of probe aLefty2, primary screen, biochemical, biotinylated probe, 635/667 nm fluorescence (AID 1094).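 Note: score merges spot fluorescence near 667 nm with spot signal-to-noise ratio.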 The following applies: higher = more signal.
The subject of assay [8] is Noggin (protein binding on small-molecule microarray). Description: Noggin binders on small-molecule microarray, primary screen, biochemical, 635/667 nm fluorescence (AID 1095).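 Note: score merges 667 nm feature fluorescence with signal to noise over triplicate slides.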 The following applies: 635 nm fluorescence, higher = more signal.
Assay [9] deals with Neurogenic locus notch homolog protein 3 (Homo sapiens) (UniProt Q9UM47). Description: NOTCH3 binders on small-molecule microarray, primary screen, biochemical, 635/667 nm fluorescence (AID 1096). The following applies: NOTCH3 binding, 635 nm fluorescence, higher = more signal.
Sequence of Neurogenic locus notch homolog protein 3 (Homo sapiens) (Q9UM47 whole entry, looked up): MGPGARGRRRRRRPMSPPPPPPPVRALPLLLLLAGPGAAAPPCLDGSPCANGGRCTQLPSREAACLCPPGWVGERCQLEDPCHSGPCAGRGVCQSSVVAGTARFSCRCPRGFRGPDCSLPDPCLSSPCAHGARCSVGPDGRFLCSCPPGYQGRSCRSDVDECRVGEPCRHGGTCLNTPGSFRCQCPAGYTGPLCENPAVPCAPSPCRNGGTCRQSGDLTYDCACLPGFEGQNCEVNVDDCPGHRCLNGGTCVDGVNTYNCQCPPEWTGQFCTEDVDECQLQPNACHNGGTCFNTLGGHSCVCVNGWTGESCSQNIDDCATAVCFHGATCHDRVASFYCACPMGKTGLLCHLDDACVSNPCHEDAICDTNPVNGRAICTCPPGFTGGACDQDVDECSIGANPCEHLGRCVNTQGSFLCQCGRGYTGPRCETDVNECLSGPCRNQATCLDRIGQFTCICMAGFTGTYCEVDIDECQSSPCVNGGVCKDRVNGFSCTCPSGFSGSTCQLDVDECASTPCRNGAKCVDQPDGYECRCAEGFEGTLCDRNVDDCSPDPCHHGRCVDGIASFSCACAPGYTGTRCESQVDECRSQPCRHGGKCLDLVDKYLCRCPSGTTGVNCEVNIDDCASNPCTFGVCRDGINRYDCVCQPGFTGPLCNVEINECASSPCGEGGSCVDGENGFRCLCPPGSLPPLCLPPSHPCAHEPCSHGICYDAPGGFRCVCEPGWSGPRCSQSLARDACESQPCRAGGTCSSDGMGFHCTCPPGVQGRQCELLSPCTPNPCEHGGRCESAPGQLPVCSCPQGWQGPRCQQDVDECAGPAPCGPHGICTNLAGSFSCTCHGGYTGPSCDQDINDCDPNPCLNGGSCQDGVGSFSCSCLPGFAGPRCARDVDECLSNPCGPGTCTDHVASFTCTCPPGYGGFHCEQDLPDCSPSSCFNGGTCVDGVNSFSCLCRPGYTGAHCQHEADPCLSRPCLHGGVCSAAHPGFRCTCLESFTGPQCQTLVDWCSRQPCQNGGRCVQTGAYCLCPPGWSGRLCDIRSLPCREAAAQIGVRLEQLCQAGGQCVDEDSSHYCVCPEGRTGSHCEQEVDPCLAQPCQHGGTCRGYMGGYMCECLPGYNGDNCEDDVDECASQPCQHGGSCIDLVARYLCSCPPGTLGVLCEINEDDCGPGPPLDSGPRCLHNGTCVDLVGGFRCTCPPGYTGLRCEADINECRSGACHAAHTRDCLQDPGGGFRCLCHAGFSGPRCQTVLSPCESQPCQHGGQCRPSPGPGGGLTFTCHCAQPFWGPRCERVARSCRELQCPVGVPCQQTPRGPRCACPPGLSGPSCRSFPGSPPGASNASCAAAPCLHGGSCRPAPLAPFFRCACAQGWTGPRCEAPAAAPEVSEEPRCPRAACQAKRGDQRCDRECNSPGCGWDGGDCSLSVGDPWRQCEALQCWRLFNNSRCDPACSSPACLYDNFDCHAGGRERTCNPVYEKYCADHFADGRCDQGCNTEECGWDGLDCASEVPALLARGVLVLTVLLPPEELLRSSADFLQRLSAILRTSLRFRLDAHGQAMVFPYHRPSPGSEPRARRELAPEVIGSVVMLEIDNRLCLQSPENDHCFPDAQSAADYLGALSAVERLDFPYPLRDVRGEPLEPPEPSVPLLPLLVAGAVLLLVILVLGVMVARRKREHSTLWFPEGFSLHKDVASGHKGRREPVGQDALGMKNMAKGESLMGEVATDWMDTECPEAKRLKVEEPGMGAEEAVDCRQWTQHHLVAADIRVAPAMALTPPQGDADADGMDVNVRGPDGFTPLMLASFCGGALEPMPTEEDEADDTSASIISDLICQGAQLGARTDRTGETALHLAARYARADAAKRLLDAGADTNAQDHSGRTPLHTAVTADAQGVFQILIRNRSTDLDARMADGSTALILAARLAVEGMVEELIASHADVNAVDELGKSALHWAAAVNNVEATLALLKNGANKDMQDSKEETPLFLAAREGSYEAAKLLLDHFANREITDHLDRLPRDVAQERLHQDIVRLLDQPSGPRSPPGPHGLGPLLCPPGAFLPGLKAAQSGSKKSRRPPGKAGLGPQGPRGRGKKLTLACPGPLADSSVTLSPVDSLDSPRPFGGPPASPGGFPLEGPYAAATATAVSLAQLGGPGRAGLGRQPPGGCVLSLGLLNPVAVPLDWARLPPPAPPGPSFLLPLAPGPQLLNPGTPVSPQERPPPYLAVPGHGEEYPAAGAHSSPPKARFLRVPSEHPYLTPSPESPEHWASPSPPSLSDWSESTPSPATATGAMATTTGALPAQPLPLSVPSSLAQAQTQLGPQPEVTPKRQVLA
Assay [10] can be described thus: small-molecule microarray binders of probe aEGFR, primary screen, biochemical, biotinylated probe, 635/667 nm fluorescence (AID 1097).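 Note: probe is a biotinylated anti-EGFR antibody binding compounds printed on slides; score combines fluorescence near 667 nm and signal to noise of each spot.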 The following applies: higher = more signal.
In assay [11] the test system is Plasmodium falciparum Sir2 (PF13_0152, Sir2A). Description: pfSir2 binders on small-molecule microarrays, primary screen, biochemical, small-molecule microarray, 635 nm fluorescence (AID 1098).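 Note: score merges spot fluorescence intensity with its signal-to-noise ratio.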 The following applies: small-molecule microarray binding, fluorescence 635 nm; higher = more signal.
Assay [12] can be described thus: small-molecule microarray binders of probe aDKK1, primary screen, biochemical, biotinylated probe, 635/667 nm fluorescence (AID 1099).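 Note: score merges 667nm spot fluorescence with signal to noise across triplicate slides; reference of the scale not given here.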 The following applies: higher = more signal.
Assay [13] in a line: small-molecule microarray binders of probe aCHRDL2, primary screen, biochemical, biotinylated probe, 635/667 nm fluorescence (AID 1100). The following applies: higher = more signal.
A short description of assay [14]: splicing luciferase reporter signal modulators, primary screen, spliceosome inhibition project, cell-based, HEK293, splice +/- reporter (AID 1101).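 Note: HEK293 cells carrying a splicing-competent luciferase reporter gene; test concentration not given here.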 The following applies: luminescence, 24 h, higher = more signal, called active from +8 up or from −8 down. On the technique in general: In a reporter assay the amount or activity of a reporter protein is the signal.
Assay [15] concerns the target Fibroblast growth factor 10 (Homo sapiens) (UniProt O15520). Description: FGF10 binders on small-molecule microarrays, primary screen, biochemical, small-molecule microarray, 635 nm fluorescence (AID 1102). The conditions noted are these: FGF10 binding, fluorescence 635 nm, higher = more signal.
In assay [16] the test system is glycogen synthase kinase-3 (GSK3A per assay name; protocol says GSK3B). In words: GSK3 binders on small-molecule microarrays, primary screen, biochemical, small-molecule microarray, 635 nm fluorescence, GSK3A (AID 1103). Note: the record names both GSK3A and GSK3B. The conditions noted are these: small-molecule microarray binding, fluorescence 635 nm; higher = more signal.
In assay [17] the target is Epidermal growth factor receptor (Homo sapiens) (UniProt P00533). Description: EGFR binders on small-molecule microarrays, primary screen, biochemical, small-molecule microarray, 635 nm fluorescence (AID 1104).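 Note: score merges 667 nm emission intensity with spot signal to noise over triplicate slides.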 The following applies: EGFR binding, higher = more signal.
Sequence of Epidermal growth factor receptor (Homo sapiens) (P00533 whole entry, looked up): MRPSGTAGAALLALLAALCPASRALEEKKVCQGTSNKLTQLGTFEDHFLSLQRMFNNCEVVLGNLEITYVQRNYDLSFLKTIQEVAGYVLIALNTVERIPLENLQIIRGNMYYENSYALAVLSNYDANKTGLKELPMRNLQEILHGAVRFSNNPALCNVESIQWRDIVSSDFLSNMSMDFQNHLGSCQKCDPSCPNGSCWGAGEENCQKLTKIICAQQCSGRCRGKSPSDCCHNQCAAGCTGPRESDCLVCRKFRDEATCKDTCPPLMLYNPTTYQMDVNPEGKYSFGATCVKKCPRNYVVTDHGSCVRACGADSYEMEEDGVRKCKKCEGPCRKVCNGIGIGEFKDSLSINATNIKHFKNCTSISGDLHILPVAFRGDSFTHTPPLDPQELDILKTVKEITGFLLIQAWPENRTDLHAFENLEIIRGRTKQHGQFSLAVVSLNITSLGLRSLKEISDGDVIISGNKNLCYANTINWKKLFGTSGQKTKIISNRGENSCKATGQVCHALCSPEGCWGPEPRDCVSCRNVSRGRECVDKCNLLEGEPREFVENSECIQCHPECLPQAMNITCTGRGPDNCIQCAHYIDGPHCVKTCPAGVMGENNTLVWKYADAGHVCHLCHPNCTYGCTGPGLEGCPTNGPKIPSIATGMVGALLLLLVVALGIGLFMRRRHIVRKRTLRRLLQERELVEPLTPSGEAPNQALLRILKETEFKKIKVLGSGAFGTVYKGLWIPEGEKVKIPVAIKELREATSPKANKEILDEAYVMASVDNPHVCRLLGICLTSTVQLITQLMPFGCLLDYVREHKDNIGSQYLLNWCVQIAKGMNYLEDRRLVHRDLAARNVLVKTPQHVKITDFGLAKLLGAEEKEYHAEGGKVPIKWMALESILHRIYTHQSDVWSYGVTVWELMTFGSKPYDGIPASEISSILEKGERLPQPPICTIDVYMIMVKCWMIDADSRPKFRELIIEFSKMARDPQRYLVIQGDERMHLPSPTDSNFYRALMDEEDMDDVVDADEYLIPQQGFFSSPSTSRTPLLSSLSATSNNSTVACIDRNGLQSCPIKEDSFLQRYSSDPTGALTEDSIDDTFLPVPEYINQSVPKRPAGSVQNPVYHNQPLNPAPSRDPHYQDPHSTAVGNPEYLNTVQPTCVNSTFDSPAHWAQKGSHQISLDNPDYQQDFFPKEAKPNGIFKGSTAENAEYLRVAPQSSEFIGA
The target of assay [18] is Follistatin-related protein 3 (Homo sapiens) (UniProt O95633). In words: FSTL3 binders on small-molecule microarrays, primary screen, biochemical, small-molecule microarray, 635 nm fluorescence (AID 1105).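 Note: score merges emission near 667 nm and signal to noise per printed spot across three slides.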 The following applies: FSTL3 binding, higher = more signal.
Sequence of Follistatin-related protein 3 (Homo sapiens) (O95633 whole entry, looked up): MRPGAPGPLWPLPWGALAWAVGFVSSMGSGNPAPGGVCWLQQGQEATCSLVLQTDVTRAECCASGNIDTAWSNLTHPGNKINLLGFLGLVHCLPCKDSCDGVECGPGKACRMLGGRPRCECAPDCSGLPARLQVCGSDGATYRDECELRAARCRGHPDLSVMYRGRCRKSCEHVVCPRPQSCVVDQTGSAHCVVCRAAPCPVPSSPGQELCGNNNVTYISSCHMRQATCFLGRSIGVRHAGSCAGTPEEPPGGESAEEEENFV
Assay [19] addresses Dickkopf-related protein 1 (Homo sapiens) (UniProt O94907). Description: DKK1 binders on small-molecule microarrays, primary screen, biochemical, small-molecule microarray, 635 nm fluorescence scan (AID 1106).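 Note: score merges emission near 667 nm with signal to noise over three replicate slides.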 The conditions noted are these: DKK1 binding, higher = more signal.
Assay [20] relates to Inhibin beta A chain (activin A). Description: INHBA (activin A) binders on microarrays, primary screen, biochemical, small-molecule microarray, 635 nm fluorescence scan (AID 1107).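 Note: mouse activin A protein probed at 4.33 µg/mL on printed slides; score merges bound-protein fluorescence near 667 nm with spot signal-to-noise.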 The conditions noted are these: small-molecule microarray binding, higher = more signal.

Activity calls are given as the source filed them.

Sequence of Fibroblast growth factor 10 (Homo sapiens) (O15520 whole entry, looked up): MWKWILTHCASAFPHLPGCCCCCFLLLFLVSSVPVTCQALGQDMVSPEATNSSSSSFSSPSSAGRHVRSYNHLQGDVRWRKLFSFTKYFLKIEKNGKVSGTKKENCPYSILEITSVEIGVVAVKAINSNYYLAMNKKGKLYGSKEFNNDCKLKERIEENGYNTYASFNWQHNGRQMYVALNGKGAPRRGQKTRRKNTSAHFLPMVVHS
Sequence of Dickkopf-related protein 1 (Homo sapiens) (O94907 whole entry, looked up): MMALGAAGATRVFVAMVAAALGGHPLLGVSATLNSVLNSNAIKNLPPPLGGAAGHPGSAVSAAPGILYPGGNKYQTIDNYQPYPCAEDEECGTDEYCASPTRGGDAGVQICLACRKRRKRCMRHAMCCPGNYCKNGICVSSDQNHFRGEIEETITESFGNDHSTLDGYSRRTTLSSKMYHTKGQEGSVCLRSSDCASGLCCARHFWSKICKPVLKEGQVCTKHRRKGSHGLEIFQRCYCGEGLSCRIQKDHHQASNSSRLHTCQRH

Consider `C=CC[C@@H]1C=C[C@H](ON=C2c3cc(OC)ccc3O[C@H](c3cccc(OC)c3)[C@H]2O)[C@@H](CO)O1`, for which the composite z-score in assay [1] is -0.524; in assay [5], 0.813; in assay [7] it was -0.233; in assay [8], -0.0543; in assay [9] it was 0.0033; in assay [10], -0.133. Moreover, the composite z-score was 0.0678 in assay [11]; -0.403 in [12]; -0.626 in [13]; 0.0385 in assay [15]; -0.325 in assay [16]; 0.379 in [17]. Also, the composite z-score in assay [18] was 0.0069; in assay [19] it was 0.26; in assay [20], -0.0002. The z-score was -0.39 (inactive) in assay [2]; -0.851 (inactive) in assay [3]; -1.42 (inactive) in assay [4]; 0.686 (inactive) in assay [6]; -0.766 (inactive) in [14].

Turning to `CC(CCN1CCc2nc(-c3ccccc3)c(-c3ccccc3)cc2C1)=NO[C@H](C)c1cn([C@@H]2COC[C@H]2O)nn1`, the composite z-score in [1] was 1.49; in assay [5], 2.03; in assay [7], 0.0218; in [8] it was 0.224; in [9], 0.299; in [10] it was -0.137. Also, the composite z-score in [11] was 1.1; in [12], -0.182; in assay [13], -0.432; in [15], 0.215; in assay [16], 0.403; in assay [17] it was 0.0515. For the same molecule, the figures for the composite z-score in assay [18], in assay [19] and in [20] were 0.343, 0.0546 and 0.763, respectively. Also, the z-score in assay [2] is -0.0653 (inactive); in assay [3], -1.35 (inactive); in assay [4], -4.33 (inactive); in assay [6], 0.364 (inactive); in assay [14], 0.611 (inactive).

For the molecule `N#Cc1ccc(NN2C(C(O)c3cccc4ccccc34)C=CC3C(=O)N(c4ccccc4)C(=O)C32)cc1` (stereo not given), the composite z-score in [1] was 1.39; in assay [5] it was 3.41; in [7] it was 0.341; in assay [8] it was 0.157; in assay [9] it was -0.262; in [10], 0.0785. The composite z-score was found to be 0.582 in assay [11]; 0.687 in [12]; 1.14 in assay [13]; 0.899 in [15]; 0.676 in assay [16]; 0.316 in assay [17]. The composite z-score in assay [18] is 0.898; in assay [19], -0.203; in assay [20], 0.478. In addition, the z-score is 0.242 (inactive) in assay [2]; 2.28 (inactive) in assay [3]; 1.75 (inactive) in [4]; -0.339 (inactive) in [6]; 1.27 (inactive) in [14].

As to `O=C1[C@H]2[C@H]3[C@H](O)[C@H](O)CC(=NOCc4ccccc4)[C@H]3CC[C@H]2C(=O)N1C[C@@H]1CCCO1`, the composite z-score in assay [1] was -0.107; in [5], 0.78; in [7], -0.238; in [8] it was 0.322; in assay [9], 0.48; in [10], -0.123. Further, the composite z-score in [11] was 0.565; in [12], 0.114; in [13], -0.418; in assay [15], 0.863; in assay [16], 0.632; in [17], 0.582. In addition, the composite z-score in assay [18] was 0.728; in assay [19], 1.11; in assay [20], -0.209. The z-score in assay [2] is -0.139 (inactive); in [3], 0.531 (inactive); in assay [4] it was -0.351 (inactive); in assay [6], 0.0096 (inactive); in [14] it was 0.0221 (inactive).

On to `COc1ccc(O[C@@H]2[C@H](O)CO[C@H]2C=CC#Cc2ccccc2)cc1`, for which the composite z-score is 0.101 in assay [1]; 0.0101 in assay [5]; -0.197 in [7]; 0.347 in assay [8]; -0.413 in assay [9]; -0.228 in assay [10]. The composite z-score in [11] was 1.32; in assay [12] it was -0.477; in assay [13], -0.716; in [15] it was 0.199; in assay [16], -0.207; in assay [17] it was -0.352. Moreover, the composite z-score in assay [18] turned out to be 0.103; in [19] it was 0.438; in assay [20] it was 0.539. Besides, the z-score in assay [2] is 0.937 (inactive); in assay [3] it was -0.777 (inactive); in assay [4], 0.958 (inactive); in assay [6], 0.338 (inactive); in assay [14], 0.167 (inactive).
